# “And” between values parts separate entries of the source, which are not always exact repeats. Identical values can stand only once. Inconclusive results are not listed. Entries that show only a call come without a potency. The source holds several records for some structures; these can differ, active in one and inactive in another. The source made the active and inactive calls. Unless noted, the call rests on the fitted dose curve; in most records, active means well fitted curve in either direction with a large enough effect (not every such curve was filed as active); inconclusive means small, poorly fitted or top-dose-only effect, or another doubt; inactive means flat fitted curve, though single readings scatter.
# Assays:
# [1] = AP1 Signaling Pathway (AID 357);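 further: ME-180 reporter cells stimulated with EGF at its EC50 level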
# Method in brief: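 A ratiometric CCF4 readout (405 nm excitation; 460 and 530 nm emission) quantified AP-1-driven beta-lactamase in ME-180 cells after 5 h with compound and EC50 EGF; AC50 values were derived for activators and inhibitors.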
# [2] = target: Cytochrome P450 1A2 (Homo sapiens) (UniProt P05177); experiment: p450-cyp1a2 (AID 410; calls by dose curve; further: potency means the concentration at half of the fitted maximal effect)
# Sequence of Cytochrome P450 1A2 (Homo sapiens) (P05177 whole entry, looked up): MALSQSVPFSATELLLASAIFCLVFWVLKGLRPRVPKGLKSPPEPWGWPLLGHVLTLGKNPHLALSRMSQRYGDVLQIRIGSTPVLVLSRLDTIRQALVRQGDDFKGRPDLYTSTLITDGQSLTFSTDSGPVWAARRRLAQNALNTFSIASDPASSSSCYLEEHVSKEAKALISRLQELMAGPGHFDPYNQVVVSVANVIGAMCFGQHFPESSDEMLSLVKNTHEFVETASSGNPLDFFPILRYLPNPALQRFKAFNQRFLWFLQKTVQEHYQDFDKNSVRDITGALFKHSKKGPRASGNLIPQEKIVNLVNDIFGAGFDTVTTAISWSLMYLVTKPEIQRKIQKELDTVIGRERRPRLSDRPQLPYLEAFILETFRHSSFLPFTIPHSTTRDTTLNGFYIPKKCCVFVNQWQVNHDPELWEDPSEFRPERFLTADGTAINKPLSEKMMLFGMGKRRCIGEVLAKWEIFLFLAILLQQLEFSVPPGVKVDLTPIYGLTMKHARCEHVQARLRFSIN
# Method in brief: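 O-Demethylation of luciferin 6' methyl ether by human CYP1A2 is monitored as luciferase luminescence. Substrate sits at Km (100uM); enzyme is 20nM. Values are scaled to 57 uM furafylline as maximal inhibition.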
# [3] = NFAT Signaling Pathway (AID 444); details: Jurkat NFAT-bla M1, carbachol, beta-lactamase ratio, 5 h;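 further: carbachol stimulus at about its EC50 of 1 µM final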
# Method in brief: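 Read-out: CCF4 FRET ratio (460 nm/530 nm) after 1 h RT dye loading, used for %activity and AC50 from titration series. Cells: Jurkat NFAT-β-lactamase/M1 line, treated with compound plus 1 uM carbachol for 5 h, 37 °C.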
# [4] = Stat Signaling Pathway (AID 446);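 further: ME-180 cervical cancer cells given 40 pM IL-6 alongside compound; SIE-controlled beta-lactamase reporter measured as 460/530 nm FRET emission ratio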
# Method in brief: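 Compound effects on IL-6-induced STAT reporter activity were measured in ME-180 cells. After overnight culture, cells were co-treated with 40 pM IL-6 for 5 hrs before beta-lactamase substrate loading at room temperature.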
# [5] = target: Glucocorticoid receptor (Homo sapiens) (UniProt P04150); experiment: GR-GFP Redistribution (AID 450;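 active means compounds whose dose series gives a full or clear partial fitted curve of increased nuclear translocation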; further: potency means the concentration at half of the fitted maximal effect); details: U2OS GR-GFP nuclear translocation, laser cytometry, 2 h
# Sequence of Glucocorticoid receptor (Homo sapiens) (P04150 whole entry, looked up, the tested form may be a part): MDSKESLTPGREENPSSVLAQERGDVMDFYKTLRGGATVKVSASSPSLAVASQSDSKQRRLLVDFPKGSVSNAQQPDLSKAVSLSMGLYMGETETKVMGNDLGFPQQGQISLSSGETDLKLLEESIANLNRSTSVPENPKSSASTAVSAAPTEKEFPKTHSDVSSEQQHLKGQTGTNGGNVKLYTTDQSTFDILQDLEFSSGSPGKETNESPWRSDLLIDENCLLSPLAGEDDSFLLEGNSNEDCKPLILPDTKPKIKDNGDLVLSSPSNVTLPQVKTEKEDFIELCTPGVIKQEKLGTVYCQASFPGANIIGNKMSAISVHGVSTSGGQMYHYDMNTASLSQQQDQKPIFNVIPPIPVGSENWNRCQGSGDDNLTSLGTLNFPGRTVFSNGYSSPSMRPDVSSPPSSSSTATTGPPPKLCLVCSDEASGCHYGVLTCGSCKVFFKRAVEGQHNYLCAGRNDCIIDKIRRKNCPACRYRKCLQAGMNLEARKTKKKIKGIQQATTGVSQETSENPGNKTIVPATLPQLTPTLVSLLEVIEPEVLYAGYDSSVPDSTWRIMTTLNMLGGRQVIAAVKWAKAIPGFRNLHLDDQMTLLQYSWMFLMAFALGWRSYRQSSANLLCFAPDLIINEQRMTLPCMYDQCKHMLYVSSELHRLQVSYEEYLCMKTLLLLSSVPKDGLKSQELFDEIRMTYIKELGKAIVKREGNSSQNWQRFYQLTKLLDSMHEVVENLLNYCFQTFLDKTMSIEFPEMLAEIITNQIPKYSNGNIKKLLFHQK
# [6] = target: Glucocorticoid receptor (Homo sapiens) (UniProt P04150); experiment: GR-EFC Redistribution (AID 451; calls by dose curve; further: potency means the concentration at half of the fitted maximal effect); details: CHO-K1 GR-EFC translocation, beta-gal luminescence, 2 h
# Method in brief: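 Translocation of GR-ED fusion to nuclear EA restores b-gal, read by luminescence after 1 h room-temperature detection. Engineered CHO-K1 biosensor cells, 1,000/well, exposed 2 h at 37 C to titrations up to 46 uM final.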
# [7] = target: Mitogen-activated protein kinase 10 (Mus musculus) (UniProt Q61831); experiment: JNK3 AlphaScreen Assay (AID 530);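 further: kinase came from lysate of stimulated human HepG2 cells; signal reports phosphorylation of biotinylated GST-cJun 1-79 at Ser73 with 10 µM ATP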
# Method in brief: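 qHTS titrations with 15 min compound pre-incubation before adding ATP (10 uM final). Read-out: AlphaScreen of Ser73-phosphorylated biotin-GST-cJun using HepG2 lysate JNK3 activated by IL-1β and TNFα.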
# [8] = target: 3',5'-cyclic-AMP phosphodiesterase 4B (Homo sapiens) (UniProt Q07343); experiment: qHTS Assay for Inhibitors of PDE-IV (AID 607; active means well fitted activation curve with a large enough effect in the main read-out, with a control signal flat, not every such curve was filed as active)
# Sequence of 3',5'-cyclic-AMP phosphodiesterase 4B (Homo sapiens) (Q07343 whole entry, looked up): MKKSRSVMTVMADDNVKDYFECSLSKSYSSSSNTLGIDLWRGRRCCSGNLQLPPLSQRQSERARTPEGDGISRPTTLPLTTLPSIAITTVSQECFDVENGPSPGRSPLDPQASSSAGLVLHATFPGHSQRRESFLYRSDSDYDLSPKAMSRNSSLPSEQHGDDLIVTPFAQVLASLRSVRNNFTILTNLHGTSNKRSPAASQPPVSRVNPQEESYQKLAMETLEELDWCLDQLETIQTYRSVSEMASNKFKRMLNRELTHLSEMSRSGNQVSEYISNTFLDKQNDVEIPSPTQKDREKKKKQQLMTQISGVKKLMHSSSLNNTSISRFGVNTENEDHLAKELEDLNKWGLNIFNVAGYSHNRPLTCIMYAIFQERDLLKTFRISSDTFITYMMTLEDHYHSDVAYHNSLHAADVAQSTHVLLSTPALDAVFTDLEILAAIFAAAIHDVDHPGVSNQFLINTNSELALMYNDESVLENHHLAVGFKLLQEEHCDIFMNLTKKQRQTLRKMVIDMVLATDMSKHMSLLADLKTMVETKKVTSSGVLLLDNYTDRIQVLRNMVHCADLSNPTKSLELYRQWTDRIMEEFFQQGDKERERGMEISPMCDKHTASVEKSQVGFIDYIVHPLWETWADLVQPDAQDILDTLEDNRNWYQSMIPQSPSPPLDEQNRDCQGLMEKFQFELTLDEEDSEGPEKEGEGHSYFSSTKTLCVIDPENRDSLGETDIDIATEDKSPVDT
# Method in brief: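 ACTOne HEK293 cells carry a modified cAMP-gated CNG channel and express endogenous PDE4; plated 1000 cells/well, compounds up to 22.9 uM final. Membrane-potential dye fluorescence (ex 535/em 590) was read; parental cells received 10 uM forskolin + 100 uM RO 20-1724.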
# [9] = qHTS Assay for Lipid Storage Modulators (AID 1519; calls by dose curve); details: Drosophila S3 cells, BODIPY lipid droplet/cell ratio, laser cytometry, cells loaded with oleic acid; for activity change, negative = inhibition: at 25.7 µM (top of the series)
# Method in brief: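 Cells seeded at 5,000 per well were treated with compounds over a concentration series and loaded with oleic acid (400 uM, as added). Lipid droplet fluorescence (488 nm excitation, 500-530 nm channel) was read by laser-scanning cytometry and normalized to 20 uM Triacsin C.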
# [10] = target: ATP-dependent 6-phosphofructokinase (Trypanosoma brucei brucei) (UniProt O15648); experiment: qHTS Assay to Find Inhibitors of T. brucei phosphofructokinase: hit validation (AID 492961; active means well fitted curve in the direction sought with a large enough effect; an effect the other way counts as inactive or inconclusive;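 further: luminescence reports ADP formed as PFK phosphorylates fructose-6-phosphate with ATP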)
# Sequence of ATP-dependent 6-phosphofructokinase (Trypanosoma brucei brucei) (O15648 whole entry, looked up): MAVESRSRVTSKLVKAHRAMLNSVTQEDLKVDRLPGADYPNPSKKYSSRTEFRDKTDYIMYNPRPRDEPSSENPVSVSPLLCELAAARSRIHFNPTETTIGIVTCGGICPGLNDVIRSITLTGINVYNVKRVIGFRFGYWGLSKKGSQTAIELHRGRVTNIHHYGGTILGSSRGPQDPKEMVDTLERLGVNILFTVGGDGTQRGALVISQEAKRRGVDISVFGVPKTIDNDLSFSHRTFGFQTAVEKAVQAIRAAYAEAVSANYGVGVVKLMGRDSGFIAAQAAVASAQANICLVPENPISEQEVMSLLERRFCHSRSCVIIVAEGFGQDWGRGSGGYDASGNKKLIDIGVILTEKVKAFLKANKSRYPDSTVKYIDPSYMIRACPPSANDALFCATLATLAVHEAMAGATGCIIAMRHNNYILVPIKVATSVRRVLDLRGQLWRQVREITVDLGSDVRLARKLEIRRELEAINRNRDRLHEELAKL
# Method in brief: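 In this biochemical qHTS validation, titrated compounds were tested against 1.25 nM PFK with 0.1 mM ATP and 0.5 mM F6P. Percent activity came from controls lacking or containing enzyme.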
# [11] = target: Ubiquitin carboxyl-terminal hydrolase 1 (Homo sapiens) (UniProt O94782); experiment: Inhibitors of USP1/UAF1: Pilot qHTS (AID 504865; active means well fitted curve in the direction sought with a large enough effect; an effect the other way counts as inactive or inconclusive;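 further: rhodamine fluorescence freed from ubiquitin-rhodamine substrate followed over time; top concentration of the series differs between compounds; nearly all actives have a fitted effect of over 35% in size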)
# Sequence of Ubiquitin carboxyl-terminal hydrolase 1 (Homo sapiens) (O94782 whole entry, looked up): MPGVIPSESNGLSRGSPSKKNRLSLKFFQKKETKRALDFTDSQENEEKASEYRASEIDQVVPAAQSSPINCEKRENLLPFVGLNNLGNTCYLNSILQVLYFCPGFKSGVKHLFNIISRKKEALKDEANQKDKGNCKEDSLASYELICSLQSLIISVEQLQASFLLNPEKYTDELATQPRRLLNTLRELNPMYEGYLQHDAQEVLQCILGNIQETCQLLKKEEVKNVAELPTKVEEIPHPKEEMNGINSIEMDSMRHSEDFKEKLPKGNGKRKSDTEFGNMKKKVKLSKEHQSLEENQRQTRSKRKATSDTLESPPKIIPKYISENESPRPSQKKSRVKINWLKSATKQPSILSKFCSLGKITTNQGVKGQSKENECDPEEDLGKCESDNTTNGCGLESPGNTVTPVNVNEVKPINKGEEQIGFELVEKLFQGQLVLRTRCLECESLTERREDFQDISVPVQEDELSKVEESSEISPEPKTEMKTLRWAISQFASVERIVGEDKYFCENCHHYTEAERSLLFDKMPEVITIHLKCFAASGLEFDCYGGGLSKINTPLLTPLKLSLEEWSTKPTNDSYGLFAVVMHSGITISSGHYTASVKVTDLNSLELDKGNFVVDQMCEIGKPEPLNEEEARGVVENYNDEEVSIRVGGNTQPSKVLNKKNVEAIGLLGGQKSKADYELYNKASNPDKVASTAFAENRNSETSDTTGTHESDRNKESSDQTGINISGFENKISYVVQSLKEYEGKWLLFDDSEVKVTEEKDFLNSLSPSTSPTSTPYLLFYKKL
# Method in brief: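 1nM USP1/UAF1 + cpd, 15 min RT; start w/ Ub-Rho 150nM final; kinetic FL 480/540 nm, 6 reads q60 s. Buffer 50mM HEPES pH 7.8, 0.5mM EDTA, 1mM TCEP, 0.01% Tween-20, 0.1 mg/ml BSA.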
# [12] = target: Luciferin 4-monooxygenase (Photinus pyralis) (UniProt P08659); experiment: Biochemical firefly luciferase enzyme assay for NPC (AID 624030; active means well fitted curve in the direction sought with a large enough effect; an effect the other way counts as inactive or inconclusive;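 further: purified P. pyralis luciferase at 10 nM with luciferin and ATP substrate; nearly all actives have a fitted effect of over 70% in size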)
# Sequence of Luciferin 4-monooxygenase (Photinus pyralis) (P08659 whole entry, looked up): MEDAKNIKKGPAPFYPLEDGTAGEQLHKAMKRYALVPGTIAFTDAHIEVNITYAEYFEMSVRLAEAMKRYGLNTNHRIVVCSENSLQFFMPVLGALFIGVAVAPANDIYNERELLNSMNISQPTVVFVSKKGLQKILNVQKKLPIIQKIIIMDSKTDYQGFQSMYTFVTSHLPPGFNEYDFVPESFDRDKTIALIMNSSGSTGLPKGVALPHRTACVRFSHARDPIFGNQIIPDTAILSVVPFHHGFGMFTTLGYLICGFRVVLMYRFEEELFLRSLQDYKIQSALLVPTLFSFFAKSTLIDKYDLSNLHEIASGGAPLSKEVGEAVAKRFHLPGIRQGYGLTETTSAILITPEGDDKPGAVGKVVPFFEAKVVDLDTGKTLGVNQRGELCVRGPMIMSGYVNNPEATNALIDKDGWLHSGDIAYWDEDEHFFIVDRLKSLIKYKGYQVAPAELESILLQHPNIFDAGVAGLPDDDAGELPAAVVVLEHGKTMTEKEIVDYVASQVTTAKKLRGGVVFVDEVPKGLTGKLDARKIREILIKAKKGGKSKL
# Method in brief: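 Direct inhibition of firefly luciferase enzyme (10 nM final, 50 mM Tris Acetate) assessed by luminescence within 5 minutes. Percent activity scaled between DMSO and PTC124 positive control, with concentration-effect curves classified by fit quality and response.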
# [13] = S16 Schwann cell PMP22 intronic element firefly luciferase assay (AID 624032; active means well fitted curve in the direction sought with a large enough effect; an effect the other way counts as inactive or inconclusive; further: nearly all actives have a fitted effect of over 30% in size)
# Method in brief: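 Luciferase reporter of PMP22 intronic-element expression in stably transfected S16 rat Schwann cells, read by ONE-Glo luminescence after 24 h compound exposure at 37 C. Activity scaled between DMSO (0%) and positive-control PTC124; concentration-effect curves quality-classified.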
# [14] = qHTS profiling for inhibitors of Plasmodium falciparum proliferation (AID 504749; active means well fitted curve in the direction sought with a large enough effect; an effect the other way counts as inactive or inconclusive; further: nearly all actives have a fitted effect of over 60% in size); details: P. falciparum in erythrocytes, SYBR Green DNA, 72 h
# Method in brief: (§1)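 SYBR Green fluorescence of parasite DNA, read after lysis and overnight dark incubation, measured growth over 72 h in erythrocyte culture at 0.3% parasitemia and 2.5% hematocrit. Data normalised to DMSO and 0.29 uM artemisinin, with plate-drift correction.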
# C2A = experiment: as above; details: P. falciparum in erythrocytes, SYBR Green DNA, 72 h; series mostly up to 28.7 µM
# Method in brief: as §1
# CP192 = experiment: as above; details: P. falciparum in erythrocytes, SYBR Green DNA, 72 h; series mostly up to 28.7 µM
# Method in brief: as §1
# CP262 = experiment: as above; details: P. falciparum in erythrocytes, SYBR Green DNA, 72 h; series mostly up to 28.7 µM
# Method in brief: as §1
# FAB9 = experiment: as above; details: P. falciparum in erythrocytes, SYBR Green DNA, 72 h; series mostly up to 28.7 µM
# Method in brief: as §1
# [15] = target: Cytochrome P450 3A4 (Homo sapiens) (UniProt P08684); experiment: qHTS Assay for Activators of Cytochrome P450 3A4 (AID 885; active means well fitted curve in the direction sought with a large enough effect; an effect the other way counts as inactive or inconclusive; further: nearly all actives have a fitted effect of over 65% in size)
# Sequence of Cytochrome P450 3A4 (Homo sapiens) (P08684 whole entry, looked up): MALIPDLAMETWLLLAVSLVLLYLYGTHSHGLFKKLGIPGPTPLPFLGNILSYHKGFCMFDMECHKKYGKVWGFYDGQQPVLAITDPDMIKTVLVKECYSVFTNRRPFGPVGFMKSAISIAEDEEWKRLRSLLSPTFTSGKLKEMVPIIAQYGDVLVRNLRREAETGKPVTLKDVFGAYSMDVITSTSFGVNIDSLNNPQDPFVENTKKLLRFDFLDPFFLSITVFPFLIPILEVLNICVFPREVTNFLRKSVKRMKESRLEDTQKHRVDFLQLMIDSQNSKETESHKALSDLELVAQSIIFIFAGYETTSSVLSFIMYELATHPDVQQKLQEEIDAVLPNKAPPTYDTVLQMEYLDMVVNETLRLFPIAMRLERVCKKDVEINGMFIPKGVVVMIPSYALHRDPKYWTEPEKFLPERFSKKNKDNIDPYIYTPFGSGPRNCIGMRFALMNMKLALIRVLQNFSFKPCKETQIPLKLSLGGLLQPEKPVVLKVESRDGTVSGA
# Method in brief: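 CYP3A4 activity: Luciferin-PPXE O-dealkylation, 25uM substrate, 200mM KPO4, RT throughout. Read-out is luciferase luminescence; higher values reflect activation.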
# [16] = measured here: cell count channel max response
# [17] = measured here: lipid channel max response
# [18] = at 28.7 µM (top of the series), parasite line A
# [19] = at 28.7 µM (top of the series), parasite line B
smiles,measurement,setting,value
CC1=C2[C@@H]3OC(=O)[C@@H](C)[C@@H]3CC[C@]2(C)C=CC1=O,outcome,[1],inactive
same,Potency,[2],10 µM (active)
same,"activity change, negative = inhibition",[3]; at 17.2 µM (top of the series),-9.62% (inactive)
same,outcome,[4],inactive
same,Potency,[5],> 20.6 µM (inactive)
same,Potency,[6],> 20.6 µM (inactive)
same,outcome,[7],inactive
same,Potency,[8],inactive
same,"activity change, negative = inhibition",[9],0.607% (inactive)
same,max response,[9]; [16],-1.82%
same,max response,[9]; [17],-3.78%
same,Potency,[10],inactive
same,Potency,[11],inactive
same,Potency,[12],inactive
same,Potency,[13],inactive
same,"activity, negative = inhibition",[14]; [18],-27% (inactive)
same,"activity, negative = inhibition",[14]; [19],-4.04% (inactive)
same,Potency,C2A,inactive
same,Potency,CP192,inactive
same,Potency,CP262,inactive
same,Potency,FAB9,inactive
CS(=N)(=O)CC[C@@H](N)C(=O)O (some centres not stated),outcome,[1],inactive
same,Potency,[2],inactive
same,"activity change, negative = inhibition",[3]; at 17.2 µM (top of the series),-1.86% (inactive)
same,"activity change, negative = inhibition",[3]; at 38 µM (top of the series),4.5% (inactive)
same,outcome,[4],inactive
same,Potency,[5],> 46 µM (inactive) and > 20.6 µM (inactive)
same,Potency,[6],> 46 µM (inactive) and > 20.6 µM (inactive)
same,outcome,[7],inactive
same,Potency,[8],inactive
same,"activity change, negative = inhibition",[9],0.596% (inactive)
same,max response,[9]; [16],16.1%
same,max response,[9]; [17],16%
same,Potency,[11],inactive
COC1=CC(=O)O[C@@H](/C=C\c2ccccc2)C1,outcome,[1],inactive
same,Potency,[2],3.16 µM (active)
same,"activity change, negative = inhibition",[3]; at 17.2 µM (top of the series),-0.425% (inactive)
same,outcome,[4],inactive
same,Potency,[5],> 20.6 µM (inactive)
same,Potency,[6],> 20.6 µM (inactive)
same,outcome,[7],inactive
same,"activity change, negative = inhibition",[9],1.1% (inactive)
same,max response,[9]; [16],-5.23%
same,max response,[9]; [17],-0.269%
same,Potency,[11],inactive
COc1ccc2c(c1OC)C(=O)O[C@H]2[C@H]1c2cc3c(cc2CCN1C)OCO3,outcome,[1],inactive
same,Potency,[2],25.1 µM (active) and inactive and 31.6 µM (active)
same,"activity change, negative = inhibition",[3]; at 17.2 µM (top of the series),-1.79% (inactive)
same,"activity change, negative = inhibition",[3]; at 38 µM (top of the series),9.14% (inactive)
same,outcome,[4],inactive
same,outcome,[7],inactive
same,Potency,[15],inactive
same,"activity change, negative = inhibition",[9],3% (inactive)
same,max response,[9]; [16],-6.69%
same,max response,[9]; [17],-2.42%
CC[C@@H]1[C@@H]2C[C@H]3[C@H]4N(C)c5ccccc5[C@@]45C[C@@H]([C@@H]2[C@@H]5O)N3[C@H]1O,outcome,[1],inactive
same,Potency,[2],inactive
same,"activity change, negative = inhibition",[3]; at 17.2 µM (top of the series),-7.21% (inactive)
same,outcome,[4],inactive
same,Potency,[5],> 20.6 µM (inactive)
same,Potency,[6],> 20.6 µM (inactive)
same,outcome,[7],inactive
same,Potency,[8],inactive
same,"activity change, negative = inhibition",[9],-1.86% (inactive)
same,max response,[9]; [16],1.73%
same,max response,[9]; [17],1.93%
same,Potency,[10],inactive
same,Potency,[11],inactive
same,Potency,[12],inactive
same,Potency,[13],inactive
same,"activity, negative = inhibition","[14]; at 12.8 µM (top of the series), parasite line A",-1.56% (inactive)
same,"activity, negative = inhibition","[14]; at 12.8 µM (top of the series), parasite line B",7.76% (inactive)
same,Potency,C2A,inactive
same,Potency,CP192,inactive
same,Potency,CP262,inactive
same,Potency,FAB9,inactive
CC[C@@]1(c2ccc(N)cc2)CCC(=O)NC1=O,outcome,[1],inactive
same,Potency,[2],inactive
same,"activity change, negative = inhibition",[3]; at 17.2 µM (top of the series),-14.6% (inactive)
same,"activity change, negative = inhibition",[3]; at 38 µM (top of the series),6.21% (inactive)
same,outcome,[4],inactive
same,Potency,[5],> 46 µM (inactive) and > 20.6 µM (inactive)
same,Potency,[6],> 46 µM (inactive) and > 20.6 µM (inactive)
same,outcome,[7],inactive
same,Potency,[15],inactive
same,"activity change, negative = inhibition",[9],0.179% (inactive)
same,max response,[9]; [16],-3.22%
same,max response,[9]; [17],-2.21%
same,Potency,[10],inactive
same,Potency,[12],inactive
same,Potency,[13],inactive
same,"activity, negative = inhibition",[14]; [18],3.34% (inactive)
same,"activity, negative = inhibition",[14]; [19],3.27% (inactive)
same,Potency,C2A,inactive
same,Potency,CP192,inactive
same,Potency,CP262,inactive
same,Potency,FAB9,inactive
